PLAP activator – activators of human placental alkaline phosphatase; P05187; purified PLAP enzyme, luminescent substrate read-out; hits give high values; activation fold at 20 µM; 1.2% of 96,000 active; in the data active means activation fold above about 2
CYP2C9 activ – increases human cytochrome P450 2C9 activity. P11712. AID 1024. recombinant CYP2C9, luciferin-H conversion, luminescence; hits give high values; factor 1 = untreated enzyme, 0 = blocked. 1.4% of 96,000 active. activation factor at 5 µM;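 active means activation factor of 2 or more for CYP2C9 at a 5 µM dose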;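 further: 0 = sulfaphenazole-blocked wells and 1 = vehicle-only wells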
Target sequence (P11712 whole entry, looked up): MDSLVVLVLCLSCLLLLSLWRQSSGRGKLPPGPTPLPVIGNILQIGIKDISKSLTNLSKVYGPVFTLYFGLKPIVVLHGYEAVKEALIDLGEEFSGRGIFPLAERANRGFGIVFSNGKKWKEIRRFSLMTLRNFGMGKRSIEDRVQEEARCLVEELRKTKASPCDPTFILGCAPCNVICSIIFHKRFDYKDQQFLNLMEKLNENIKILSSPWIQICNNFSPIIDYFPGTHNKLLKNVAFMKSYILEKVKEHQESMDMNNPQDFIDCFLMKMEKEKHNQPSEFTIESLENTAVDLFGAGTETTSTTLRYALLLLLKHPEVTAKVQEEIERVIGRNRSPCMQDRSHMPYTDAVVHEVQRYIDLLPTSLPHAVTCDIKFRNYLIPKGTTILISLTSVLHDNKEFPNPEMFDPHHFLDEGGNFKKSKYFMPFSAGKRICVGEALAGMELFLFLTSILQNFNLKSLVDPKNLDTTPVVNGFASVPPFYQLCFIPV
CYP2C19 act – cytochrome P450 2C19 (human) activation. 96,000 tested, under 10 active. activation factor at 5 µM. P33261. recombinant CYP2C19, luciferin-H EGE luminescence; hits give high values; 0 = fully inhibited enzyme, 1 = untreated enzyme. AID 1025;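 active means activation factor of at least 2 at 5 µM in the primary screen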;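 further: 0 = wells with 2.5 mM tranylcypromine and 1 = vehicle-only wells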
CYP2C9 inhib – blocks human cytochrome P450 2C9; 20% of 96,000 active; CYP2C9 Supersomes, luciferin-H conversion, luminescence; inhibition, % at 5 µM;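 active means blocking of liver enzyme CYP2C9 beyond about 50% at 5 µM, limit read from the data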
CYP2C19 inhib – human CYP2C19 inhibition; P33261; CYP2C19 Supersomes, luciferin-H EGE luminescence, 30 min; inhibition, % at 5 µM; 21% of 96,000 active;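 active means CYP2C19 inhibition above a set limit at 5 µM in the primary screen, cut at about 50% in these data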;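 further: plate controls were negative control wells for no effect and 2.5 mM tranylcypromine positive control for full effect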
* marks the source's active call; other numbers are inactive results. An excerpt weighted towards active compounds, which were near 31% of everything screened.

SMILES	PLAP activator	CYP2C9 activ	CYP2C19 act	CYP2C9 inhib	CYP2C19 inhib
COC(=O)C1=C(C)NC(=O)/C1=C\c1cccs1	0.7	0.4	0.7	57*	26
Cc1cccc(N(CC(=O)NCc2ccc3c(c2)OCO3)C(=O)CCC(=O)Nc2ccccn2)c1C	1.8	0.4	0.2	59*	82*
CCCOC(=O)c1ccc(NC(=O)CCC(=O)OCC)cc1	0.9	0.4	0.4	59*	64*
COc1ccc(C2C(C(=O)Nc3cccnc3)=C(C)Nc3nc(-c4cccs4)nn32)cc1OC (stereo not drawn)	1.4	0.5	0.9	48	10
COc1ccccc1-c1ccc(=O)n(CC(=O)NC(C)(C)C)n1	1	1.4	1	-43	-1
Cc1ccc(S(=O)(=O)N2CCN(C(=O)CN3CCOCC3)C2c2ccccc2)cc1 (stereo not drawn)	1.5	0.9	0.9	6	12
CN(C)S(=O)(=O)c1cccc(C(=O)NCCc2ccccc2)c1	1.1	1	1	-4	4
Cc1ccc(C)c2[nH]c(=O)c(CCNS(=O)(=O)c3ccccc3)cc12	1.4	0.4	0.2	61*	76*
Cc1c(C(=O)N2CCc3ccccc32)oc2c1C(=O)CC(C)(C)C2	0.9	0.8	0.9	23	11
CC(C)(C)c1ccc(COn2c(=O)c(-c3ccco3)[n+]([O-])c3ccccc32)cc1	1.1	1.1	0.9	-8	6
Cc1ccc2c(CSc3nnc(C4CC4)n3N)cc(=O)oc2c1	1.1	0.9	0.2	10	78*
COC(=O)CSc1nc(-c2ccc(C)cc2)c2c(c1C#N)CCCC2	0.9	0.4	0.5	55*	45
CN(C)S(=O)(=O)c1ccc(C(=O)OCn2nnc3ccccc3c2=O)cc1	1.3	0.4	1	59*	5
COC(=O)CSc1nnc(-c2ccccc2OC)o1	1.2	1.1	0.9	-5	8
O=C(O)CCC(=O)N1CCN(c2nc(-c3ccccc3Cl)c3cc(Br)ccc3n2)CC1	1.5	1	0.8	-4	22
CC1=C(C(=O)OCC2CCCO2)C(c2ccc(O)cc2)NC(=O)N1 (stereo not drawn)	1.1	1.1	1	-8	0
Cc1sc2ncnc(NCc3ccco3)c2c1C	1.3	0.4	0.2	61*	78*
COC(=O)Cn1c(CN2CCOCC2)nc2c1c(=O)[nH]c(=O)n2C	1.1	1.2	1.2	-18	-15
O=C1CC(c2ccccc2)c2ccc(O)cc2O1 (stereo not drawn)	0.8	0.5	0.5	54*	45
CCN(CCCNC(=O)CCn1c(=O)[nH]c2ccccc2c1=O)c1ccccc1	1	0.8	0.4	25	62*
CC(C)(O)C#Cc1ccc(C(=O)NCc2cccs2)s1	0.9	0.9	1.1	6	-8
Cc1cccc(OCC(=O)N/N=C/c2cn[nH]c2-c2ccc(Cl)c(Cl)c2)c1	1.2	0.4	0.8	57*	22
Cc1cccc(Nc2nc(N)nc(CN3CCN(C)CC3)n2)c1	1.3	0	1.2	96*	-18
Cc1ccccc1N1CCN(C(=O)CN2C(=O)c3ccccc3C2=O)CC1	1	0.9	0.8	12	17
COc1ccc(CN(C2CCCC2)S(=O)(=O)c2ccc(-n3cnnn3)c(OC)c2)cc1OC	1.5	0.5	0.5	46	46
SMILES	PLAP activator	CYP2C9 activ	CYP2C19 act	CYP2C9 inhib	CYP2C19 inhib
Cc1nc(C)c(C(=O)C2=C(O)C(=O)N(CCCN(C)C)C2c2ccco2)s1 (stereo not drawn)	1	0.7	0.9	28	7
c1csc(C(c2nnnn2C2CCCC2)N2CCOCC2)c1 (stereo not drawn)	1.1	1.1	1.1	-13	-8
COc1ccc(N2CCC(CNC(=O)Nc3ccccc3)C2)cc1 (stereo not drawn)	0.9	0.6	0.4	38	60*
Cc1cc(C(=O)N/N=C2\CCCC(C)C2)n[nH]1 (stereo not drawn)	1.2	1.1	1	-10	-4
O=[N+]([O-])c1cccc(-c2ccc(/C=N/NC(=S)Nc3ccccc3)o2)c1	1	1.1	1.1	-6	-13
COC(=O)c1c(CSc2ccc(C)c(C)c2)noc1C(=O)NCc1ccc(OC)cc1	1	0.2	0.3	75*	65*
O=C(Nc1cccc(-c2nc3cc(Cl)ccc3o2)c1)C1CCCO1 (stereo not drawn)	1.3	0.3	0.5	71*	48
O=C(CSc1nnc(NC(=O)c2ccco2)s1)NC1CCCCC1	0.9	0.9	1.1	5	-6
Cc1nc2c(n1C1CCCCC1)C(=O)c1ccccc1C2=O	0.9	0.4	0.2	55*	81*
CC(C)C(NC(=O)c1cccs1)c1nnc(SCC(=O)Nc2nccs2)n1C (stereo not drawn)	0.9	0.6	0.9	41	6
CCOc1ccccc1C(=O)Nn1c(C2CCC2)nc2ccccc2c1=O	0.9	0.5	0.8	49	17
O=S(=O)(N/N=C\c1c(F)cccc1Cl)c1ccc(Cl)cc1	0.9	0.4	0.2	64*	81*
COc1ccc(OCCC(=O)NC2=NCCS2)cc1	0.9	1.2	0.2	-18	76*
COc1ccc(-c2cc(C(=O)NCc3ccccc3)no2)cc1OC	0.9	0.9	0.9	10	14
COc1cccc(OC)c1C(=O)N1CCN(S(=O)(=O)c2ccc(C)cc2)CC1	1.3	0.6	0.9	35	11
C=CCOCCN1C(=O)C2C(c3ccccc3)C=CC(c3ccccc3)C2C1=O (stereo not drawn)	1	0.6	0.3	40	66*
COc1ccc(C2CC(=O)c3cnc(NC(=O)c4ccccc4)nc3C2)c(OC)c1 (stereo not drawn)	0.8	0.5	0.5	48	47
O=C(COC(=O)c1cccc(S(=O)(=O)NCc2ccccc2)c1)Nc1ccccc1OC(F)F	0.8	0.8	0.4	21	60*
O=c1oc2ccccc2c(O)c1C=NCc1ccccn1	2.1*	0.6	0.5	35	46
COc1cccc(C(C#N)N2CCOCC2)c1 (stereo not drawn)	0.9	1	0.2	-2	78*
CCc1cc2c(CN3CCN(C)CC3)cc(=O)oc2cc1O	1	1.3	1.1	-26	-10
Cc1cc2c3c(c1)C(C)(c1ccccc1)CC(C)(C)N3C(=O)C21C(C#N)=C(N)OC2=C1C(=O)CC(C)(C)C2 (stereo not drawn)	2*	0.4	1	59*	5
CCSc1nnc(NC(=O)C(CC)Oc2ccccc2)s1 (stereo not drawn)	1	0.2	0.7	80*	34
O=C(COC(=O)c1ccccn1)Nc1cc(Cl)ccc1Cl	0.9	1	0.8	-5	20
NCCc1nnc(SCc2ccccc2F)o1	0.8	0.7	0.6	29	44
Cn1c(=O)c2c(nc(Br)n2Cc2ccc3ccccc3c2)n(C)c1=O	0.9	0.7	0.6	28	39
CCN1CCN(Cc2nc(N)nc(Nc3ccc(C)c(C)c3)n2)CC1	1.4	1.2	1.1	-19	-14
COC(=O)C1=C(C)N(c2ccc(C)c(C)c2)/C(=C/c2cccs2)C1=O	0.9	1	1	4	5
CCn1c(SCC(=O)Nc2nc(-c3ccc(C)cc3)cs2)nnc1-c1ccccc1O	1.6	0.3	0.4	72*	57*
Cn1c(=O)[nH]c(=O)c2c1nc(Sc1nc3ccccc3s1)n2Cc1ccccc1	1.2	0.8	0.8	22	19

Source: PubChem BioAssay
